Screening results from PubChem.
Kir21 inh: blocks the mouse Kir2.1 inward-rectifier potassium channel; 0.85% of 310,000 active; B-score at 10 µM; P35561; HEK293-Kir2.1, FluxOR thallium flux fluorescence; hits give low values;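 active means fluorescence ratio B-score at or below minus 3 SD of library scores, with starting-brightness B-score within 2 SD, cut at about -4.2 in these data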;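 further: channel flux triggered by added potassium and thallium sulfate stimulus; B-score of peak minus minimum fluorescence over baseline after thallium stimulus; more negative B-score means stronger Kir2.1 block with less thallium influx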
Target sequence (P35561 whole entry, looked up): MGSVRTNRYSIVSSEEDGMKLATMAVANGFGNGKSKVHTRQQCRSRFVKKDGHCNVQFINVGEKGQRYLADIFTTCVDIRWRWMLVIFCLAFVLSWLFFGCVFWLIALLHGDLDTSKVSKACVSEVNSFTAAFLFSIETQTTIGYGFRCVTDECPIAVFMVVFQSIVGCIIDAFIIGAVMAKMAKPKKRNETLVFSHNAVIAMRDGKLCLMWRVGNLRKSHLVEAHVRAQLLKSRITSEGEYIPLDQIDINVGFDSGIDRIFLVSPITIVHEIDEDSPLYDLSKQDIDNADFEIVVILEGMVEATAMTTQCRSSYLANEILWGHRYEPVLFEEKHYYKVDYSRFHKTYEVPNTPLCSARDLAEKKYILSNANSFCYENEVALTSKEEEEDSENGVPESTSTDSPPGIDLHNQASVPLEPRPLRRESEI
ANO1 block: mouse TMEM16A channel inhibition, primary screen. HEK293 TMEM16A/YFP iodide influx fluorescence, ionomycin. AID 588511. Q8BHY3. 1.2% of 310,000 active. normalized B-score (activity score, 25-100; higher = stronger inhibition) at 10 µM;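 active means ratio plate-corrected score three or more library SD toward inhibition, starting fluorescence score within five deviations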;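 further: score derived from kinetic fluorescence span divided by baseline fluorescence per well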
ANO1 activ: activators or potentiators of mouse TMEM16A chloride channel; HEK293 TMEM16A/YFP-H148Q/I152L, iodide quench fluorescence; hits give low values; B-score at 10 µM; 0.3% of 340,000 active; AID 623877;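 active means fluorescence-ratio B-score plate-corrected deviation score at least 3 library SD below zero, with starting fluorescence score within 5 deviations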;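 further: channel opened by trigger with iodide after compound preincubation; score built on the fluorescence ratio of max minus min over baseline; more negative score means more quench and so TMEM16A activation or potentiation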
KCNK9 block: human KCNK9 channel inhibition; HEK293 KCNK9, FluxOR thallium flux fluorescence; hits give low values; B-score at 10 µM; 1.2% of 310,000 active; AID 488922;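 active means ratio B-score over 3 SD below the library mean, with starting fluorescence within 5 SD of its mean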;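 further: negative B-score means less thallium flux so channel inhibition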
KCNK3 inh: human KCNK3 channel inhibition, primary screen. CHO-KCNK3 thallium flux, FluxOR fluorescence; hits give low values. B-score at 10 µM. 0.84% of 340,000 active;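 active means B-score under library mean minus 4 SD, starting fluorescence ratio at most library mean plus 5 SD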;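 further: more negative B-score means stronger inhibition of thallium flux through KCNK3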
TMEM16A reconf: TMEM16A (mouse) chloride channel inhibition, re-confirmation. inhibition, % at 10 µM. HEK293 TMEM16A/YFP-H148Q, iodide quench fluorescence; ionomycin added to raise cell calcium. 39% of 2,300 active. AID 652189. shares compounds with ANO1 block;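 active means mean duplicate percent inhibition, scaled so buffer wells are 0 and the reference blocker 100, over three buffer SD above buffer mean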
HEK293 Ca mobil: alters calcium mobilization in TMEM16A HEK293 cells, counter-screen. shares compounds with ANO1 block. TMEM16A/YFP HEK293, Fluo4 calcium mobilization. calcium response (% of ionomycin), % at 10 µM. 2% of 2,300 active;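 active means duplicate-averaged calcium signal over 20% of the ionomycin maximum, relative to buffer baseline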;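 further: each well's signal is peak minus trough fluorescence divided by its pre-addition baseline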
Parental YFP cnt: acts in parental YFP-HEK293 cells lacking TMEM16A, counter-screen. shares compounds with ANO1 block. iodide YFP quench, ionomycin. YFP ratio F(max-min)/F0 at 10 µM. 2,300 tested, under 10 active. AID 652233;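 active means yellow fluorescent protein signal ratio exceeding the buffer control mean by over 5 SD of those controls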;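 further: ratio is mean of duplicate wells from kinetic YFP trace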
ClC-1 rat inh: selectivity of TMEM16A inhibitors: inhibition of rat ClC-1 chloride channel; ratio percent, % at 10 µM; CHO ClC-1-YFP, iodide influx fluorescence quench; iodide control reads 0, buffer control 100; 2,300 tested, under 10 active; shares compounds with ANO1 block;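 active means duplicate-mean ratio percent above the mean of iodide-only control wells, which defines zero, plus 5 of their SD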;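 further: higher percent means stronger block of ClC-1 iodide influx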
Hits are given with their value; - = inactive; . = no result shown. Shown are actives, neighbours in structure and some others; about 3.5% of the full set was active somewhere.

SMILES	Kir21 inh	ANO1 block	ANO1 activ	KCNK9 block	KCNK3 inh	TMEM16A reconf	HEK293 Ca mobil	Parental YFP cnt	ClC-1 rat inh
O=C(Nc1nc(-c2ccccc2)cs1)c1ccc2c(=O)n3c(nc2c1)CCCCC3	-	100	-	-	-	-	-	-	-
O=C(c1ccc2ccccc2c1)C1CCCN(S(=O)(=O)c2cccnc2)C1 (stereo not drawn)	-	100	-	-	-	18%	-	-	-
N#Cc1c(NC(=O)CSc2nnnn2C2CCCCC2)sc2c1CCCC2	-	25	-	-	-	-	-	-	-
NS(=O)(=O)c1ccc2c(c1)C1C=CCC1C(C1CC=CCC1)N2 (stereo not drawn)	-	100	-	-	-	-	-	-	-
CCN(CC)S(=O)(=O)c1cccc(C(=O)OCC(=O)c2ccc3c(c2)OCCO3)c1	-	25	-	-	-	16%	-	-	-
CN(C(=O)c1cccc(NC(=O)Cc2cccc(NC(=O)C3CCCN(C(=O)C4CCC4)C3)c2)c1)C1CCC1 (stereo not drawn)	.	.	.	.	-	.	.	.	.
COc1ccc(C2SCCN2C(=S)Nc2ccc(F)cc2)cc1 (stereo not drawn)	-	-	-	-	-	.	.	.	.
CC(C)n1c(-c2ccc(C(C)(C)C)cc2)n[nH]c1=S	-	100	-	-	-	-	-	-	-
COc1cc(S(=O)(=O)N2CCOCC2)ccc1NC(=O)COC(=O)CC12CC3CC(CC(C3)C1)C2	-	-	-	-	-	.	.	.	.
COc1ccc(C(=O)NCCCNC(=O)c2ccc(C)nc2)cc1	-	-	-	-	-	.	.	.	.
COC(=O)C(C)(C)ONC(=O)Nc1ccccc1Br	-	25	-	-	-	-	-	-	-
Cc1ccc(S(=O)(=O)Nc2ccc(Cl)cc2C(=O)c2ccc(F)cc2)cc1	-	-	-	-	-	.	.	.	.
COc1cc(/C=C2\SC(=S)N(CC(=O)O)C2=O)ccc1OC(=O)c1ccco1	-	-	-5.5	-	-	-	-	-	-
COc1cccc(C(=O)Nc2ccc(Cl)c(C(F)(F)F)c2)c1	-	25	-	-	-	18.0%	-	-	-
CC1CCC(NC(=O)CCS(=O)(=O)c2ccc3c(c2)NC(=O)CS3)CC1 (stereo not drawn)	-	25	-	-	-	-	-	-	-
CCOC(=O)N1CCC(NC(=O)C(CC(C)C)NC(=O)C2CCC(C)CC2)CC1 (stereo not drawn)	-	100	-	-	-	-	-	-	-
O=C(NCCc1ccc(Cl)cc1)C1CCN(c2cnccn2)CC1	-	100	-	-	-	-	-	-	-
Fc1ccc2[nH]c3c(NCc4ccccc4)ncnc3c2c1	-	100	-	-	-	66.0%	-	-	-
Cc1c(C(=O)C(=O)NCCCn2ccnc2)c2ccccc2n1C	-	-	-	-	-	.	.	.	.
Cc1cc(C2(c3ccc(O)c(C)c3)C(=O)Nc3ccccc32)ccc1O	-	100	-	-	-	-	-	-	-
COc1ccc(Cl)cc1NC(=O)C(C)N(C)Cc1ccc(C(F)(F)F)cc1 (stereo not drawn)	-	100	-	-7.4	-	-	-	-	-
Cn1cccc1/C=C1/SC(=S)N(CC(=O)O)C1=O	-	-	-	-	-	-	-	-	-
CCCc1nnc(NC(=O)COC(=O)c2cc(C)nc3ccccc23)s1	-	-	-	-	-	.	.	.	.
COc1ccccc1OCC(=O)NNc1c2ccccc2nc2ccccc12	-	25	-	-	-	17.0%	-	-	-
COc1ccc(Cl)cc1NC(=O)CN(C(=O)c1ccco1)C1CCCCC1	-	-	-	-	-	.	.	.	.
SMILES	Kir21 inh	ANO1 block	ANO1 activ	KCNK9 block	KCNK3 inh	TMEM16A reconf	HEK293 Ca mobil	Parental YFP cnt	ClC-1 rat inh
CCOC(=O)NCCc1c(C)nc2c(c(C)nn2C(C)(C)C)c1C	-	-	-	-	-	.	.	.	.
CCC(=O)c1ccccc1OCCCCn1cncn1	-	-	-	-	-	.	.	.	.
Clc1ccc(CCNc2ncnc3nc[nH]c23)cc1	.	100	-	.	-	36%	-	-	-
CC1(C)CC(=O)C2=C(C1)NC(SCC(=O)Nc1ccccc1)=C(C#N)C21CCCCC1	-	-	-	-	-	.	.	.	.
Cc1cc(C)c2nc(N3CCCC(C(=O)NCCCN4CCOCC4)C3)sc2c1 (stereo not drawn)	-	-	-	-	-	.	.	.	.
CC1=C(C(=O)OCCBr)C(c2cccc3ccccc23)NC(=O)N1 (stereo not drawn)	-	-	-	-	-	.	.	.	.
CCOc1ccc(-c2nnn(CC(=O)c3ccc4c(c3)OCCO4)n2)cc1OCC	-	25	-	-	-	18%	-	-	-
CN(C)S(=O)(=O)N1CCC(Oc2cccc(C(=O)NCCC3=CCCCC3)c2)CC1	-	100	-	-	-	21.5%	-	-	-
COc1cccc(C(=O)Nc2cccc(-c3nnc(-c4ccco4)o3)c2)c1	-	25	-	-	-	23.0%	-	-	-
COc1ccc(CC(=O)Nc2ccccc2N2CCOCC2)cc1OC	-	-	-	-	-	.	.	.	.
Cc1ccc(S(=O)(=O)Nc2ccc(Cl)cc2C(=O)c2ccccc2)cc1	-	25	-	-	-	-	-	-	-
CCOc1ccc(S(=O)(=O)N(C)CC(=O)N2CCN(CC)CC2)cc1	-	-	-	-	-	.	.	.	.
COc1ccccc1C(=O)NCCC(=O)Nc1ccc(S(=O)(=O)N2CCC(C)CC2)cc1	.	.	-	.	-	.	.	.	.
COc1ccc(N(CC(=O)NCCSc2ccccc2)S(=O)(=O)c2ccccc2)cc1	-	-	-	-	-	.	.	.	.
Cc1ccc(C)c(NC(=O)CSc2sc3c(O)cc(=O)[nH]c3c2C#N)c1	-	-	-	-	-	-	-	-	-
CCN(C(=O)c1ccco1)C1C2CC3CC(C2)CC1C3 (stereo not drawn)	-	-	-	-	-	.	.	.	.
O=C(CCc1nc2ccccc2[nH]1)Nc1ccc(F)cc1	-	25	-	-	-	-	-	-	-
O=C(NCC1COc2ccccc2O1)C1CCN(S(=O)(=O)c2ccc(Cl)cc2)CC1 (stereo not drawn)	.	.	-	.	-	.	.	.	.
CC(C)Cn1c(N)c(C(=O)COC(=O)CC23CC4CC(CC(C4)C2)C3)c(=O)n(C)c1=O	-	25	-	-	-	34%	-	-	-
N#Cc1c(NCc2ccccc2)ccnc1NCc1cccnc1	-	100	-	-	-	18%	-	-	-
COc1ccccc1OCC(=O)NCC1CCCCC1	-	100	-	-	-	-	-	-	-
